Measurements reported in PubChem BioAssay (EPA / NIEHS).
Values joined by “and” are separate entries in the source; they are usually repeats but may differ in a detail not shown here. Equal entries are not always repeated. Inconclusive results are not listed. Some structures have more than one record in an assay (separate samples or runs), and their calls can disagree. Active and inactive are the calls of the source. Rule for the calls, unless noted: active = hit-call score of the fitted dose curve at least 0.9, where 1 is the maximum; inconclusive = response in the unintended direction; inactive = score below 0.9.

How the values were obtained:
[1] = read-out: Thyroid Hormone Responsive (THRSP), THRSP (gene 7069); assay: LTEA_HepaRG_THRSP: Life Technologies and Expression Analysis (LTEA) Assay for Thyroid Hormone Responsive (THRSP) using HepaRG (AID 2283536; active = hit-call score of the fitted dose curve at least 0.9, where 1 is the maximum; inactive = score below 0.9); conditions: mRNA level, 48 h; actives raise or lower the signal
How it was run: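 qRT-PCR read-out (Fluidigm TaqMan), housekeeping-normalized (ACTB/GAPDH/POLR2A). HepaRG, 48 h chemical exposure, 8-pt half-log series from 100 uM in 0.5% DMSO, duplicates. Bidirectional curve fit vs 0.5% DMSO baseline.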

[2] = read-out: Cellular tumor antigen p53 (Homo sapiens) (UniProt P04637); assay: LTEA_HepaRG_TP53: Life Technologies and Expression Analysis (LTEA) Assay for Tumor Protein P53 (TP53) using HepaRG (AID 2283537; active = hit-call score of the fitted dose curve at least 0.9, where 1 is the maximum; inactive = score below 0.9); conditions: mRNA level, 48 h; actives raise or lower the signal
How it was run: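 Gain or loss of TP53 mRNA signal is scored relative to 0.5% DMSO after 48 h chemical treatment of HepaRG liver cells, tested in duplicate at eight half-log concentrations up to 100 uM.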

[3] = read-out: UDP glucuronosyltransferase (UGT1A1), UGT1A1 (gene 54658); assay: LTEA_HepaRG_UGT1A1: Life Technologies and Expression Analysis (LTEA) Assay for UDP glucuronosyltransferase (UGT1A1) using HepaRG (AID 2283538; active = hit-call score of the fitted dose curve at least 0.9, where 1 is the maximum; inactive = score below 0.9); conditions: mRNA level, 48 h; actives raise or lower the signal
How it was run: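 UGT1A1 transcript level, measured by qRT-PCR with three housekeeping genes for normalization, after 48 h treatment of human HepaRG cells (0.5% DMSO, duplicates, up to 100 uM, half-log steps, 8 points). Curves fit both directions against DMSO baseline.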

[4] = read-out: UDP glucuronosyltransferase (UGT1A6), UGT1A6 (gene 54578); assay: LTEA_HepaRG_UGT1A6: Life Technologies and Expression Analysis (LTEA) Assay for UDP glucuronosyltransferase (UGT1A6) using HepaRG (AID 2283539; active = hit-call score of the fitted dose curve at least 0.9, where 1 is the maximum; inactive = score below 0.9); conditions: mRNA level, 48 h; actives raise or lower the signal
How it was run: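 Expression was quantified by TaqMan qRT-PCR on Fluidigm arrays with ACTB/GAPDH/POLR2A normalization and bidirectional fitting against 0.5% DMSO. HepaRG cells (~100,000/well) were treated in duplicate for 48 h at eight half-log concentrations up to 100 uM in serum-free induction medium.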

[5] = read-out: X-box binding protein 1 (XBP1), XBP1 (gene 7494); assay: LTEA_HepaRG_XBP1: Life Technologies and Expression Analysis (LTEA) Assay for X-box binding protein 1 (XBP1) using HepaRG (AID 2283540; active = hit-call score of the fitted dose curve at least 0.9, where 1 is the maximum; inactive = score below 0.9); conditions: mRNA level, 48 h; actives raise or lower the signal
How it was run: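 XBP1 transcript by qRT-PCR (housekeeping-normalized: ACTB, GAPDH, POLR2A) after 48 h chemical treatment of HepaRG cells, 8-point half-log series topping at 100 uM, vehicle 0.5% DMSO. Gain and loss of signal fitted relative to DMSO.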

[6] = LTEA_HepaRG_LDH_cytotoxicity: Cytotoxicity Assessment in the Life Technologies and Expression Analysis (LTEA) Assay (AID 2283563);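 for AC50: LDH activity released into spent culture medium as a marker of cell death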
How it was run: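 LDH release into culture medium read after 48 h chemical treatment of HepaRG cells. Duplicate wells, eight-point half-log series topping at 100 uM, 0.5% DMSO vehicle and baseline.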

[7] = ATG_XTT_Cytotoxicity: Cytotoxicity Assessment in the Attagene TRANS-FACTORIAL HepG2 Assay (AID 2283584);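 for AC50: cells exposed to compound for 24 h before reading; active means loss of viability signal versus DMSO baseline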
How it was run: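 Viability endpoint from XTT after 24 h chemical exposure of reporter-transfected human HepG2 liver cells; signal loss fitted relative to DMSO negative control.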

[8] = TOX21_p53_BLA_p2_viability: Viability Assessment in the Tox21 HCT-116 p53 Agonism Beta-lactamase Assay, Phase 2 (AID 2283591);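 note: compound exposure lasted 16 h at 37 °C; actives lower the ATP signal meaning cytotoxicity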
How it was run: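 HCT116 p53-bla cells, 4000/well, dosed after 5 h plating (217-fold dilution of DMSO stocks) and incubated 16 h at 37C. Viability taken as cellular ATP by CellTiter-Glo luminescence after 30 min RT; signal loss marks cytotoxicity.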

[9] = TOX21_p53_BLA_p3_viability: Viability Assessment in the Tox21 HCT-116 p53 Agonism Beta-lactamase Assay, Phase 3 (AID 2283593);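 note: cells exposed to compound for 16 h before reading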
How it was run: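 HCT116 cells, 4000/well, dosed 5 h after plating by pin transfer (217-fold dilution from DMSO stock) and incubated 16 h at 37C, 5% CO2. Viability read as ATP luminescence with CellTiter-Glo after 30 min at room temperature.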

[10] = biological target: Cellular tumor antigen p53 (Homo sapiens) (UniProt P04637); assay: TOX21_p53_BLA_p3_ratio: Tox21 HCT-116 p53 Agonism Beta-lactamase Assay, Ratio, Phase 3 (AID 2283596)
Chain of Cellular tumor antigen p53 (Homo sapiens) (P04637 whole entry, looked up): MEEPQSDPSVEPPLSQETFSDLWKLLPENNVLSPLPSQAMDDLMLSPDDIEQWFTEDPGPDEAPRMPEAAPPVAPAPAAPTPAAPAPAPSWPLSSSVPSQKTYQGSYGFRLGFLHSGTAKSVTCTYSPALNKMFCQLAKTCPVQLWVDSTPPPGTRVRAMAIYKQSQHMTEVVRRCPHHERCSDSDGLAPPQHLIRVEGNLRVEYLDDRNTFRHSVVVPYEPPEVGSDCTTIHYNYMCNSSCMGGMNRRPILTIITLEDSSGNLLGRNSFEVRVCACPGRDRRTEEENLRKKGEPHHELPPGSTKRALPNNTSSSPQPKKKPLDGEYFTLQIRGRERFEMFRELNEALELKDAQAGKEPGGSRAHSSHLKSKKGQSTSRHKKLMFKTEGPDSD
How it was run: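 Cells were seeded at 4000/well, rested 5 h at 37C, then dosed with DMSO compound solutions (217-fold dilution) for 16 h. CCF4-AM substrate was loaded for 2 h at room temperature, and the 460/530 nm emission ratio was fitted for gain of signal versus DMSO.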

[11] = TOX21_p53_BLA_p4_viability: Viability Assessment in the Tox21 HCT-116 p53 Agonism Beta-lactamase Assay, Phase 4 (AID 2283597);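 note: hits lower the luminescence signal meaning cytotoxicity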
How it was run: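 Cytotoxicity as reduced cellular ATP (CellTiter-Glo luminescence, 30 min room temperature), measured in the same wells following the CCF4 FRET p53 reading. Human HCT-116 cells received compounds in DMSO (217-fold dilution) for 16 h.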

[12] = TOX21_p53_BLA_p5_viability: Viability Assessment in the Tox21 HCT-116 p53 Agonism Beta-lactamase Assay, Phase 5 (AID 2283600)
How it was run: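 Viability came from CellTiter-Glo ATP luminescence, read after 30 min at room temperature. Before this, HCT-116 p53-bla cells (4000/well) had 16 hours of compound exposure at 37C, with DMSO stocks diluted 217-fold on transfer.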

[13] = biological target: Cellular tumor antigen p53 (Homo sapiens) (UniProt P04637); assay: TOX21_p53_BLA_p4_ratio: Tox21 HCT-116 p53 Agonism Beta-lactamase Assay, Ratio, Phase 4 (AID 2283601)
How it was run: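 HCT-116 p53 beta-lactamase reporter cells (4000/well) preincubated 5 h, then compound (217-fold dilution of DMSO stock) for 16 h at 37C. CCF4-AM substrate added 2 h at room temperature; 460/530 nm emission ratio fitted upward versus DMSO.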

[14] = Tanguay_ZF_120hpf_MORT_legacy: (Legacy) Oregon State University Tanguay Lab 120 Hour Post-fertilization zebrafish Assay for Mortality (AID 2283633);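 for AC50: fitted as increase in binary mortality versus DMSO negative control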
How it was run: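 Static waterborne exposure from 6 to 120 hpf at 28C of single dechorionated wild-type (5D) embryos per well, 0.64% DMSO final. Death recorded present/absent by brightfield at 24 and 120 hpf.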

[15] = Tanguay_ZF_120hpf_YSE_legacy: (Legacy) Oregon State University Tanguay Lab 120 Hour Post-fertilization zebrafish Assay for Yolk Sac Edema (AID 2283634);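 for AC50: actives raise the incidence of yolk sac edema above the DMSO baseline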
How it was run: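 Presence or absence of yolk sac edema was recorded at 120 hpf in surviving larvae. These were wild-type Tropical 5D embryos, chorion removed at 4 hpf, held in static exposure at 28C from 6 hpf with 0.64% DMSO vehicle.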

[16] = Tanguay_ZF_120hpf_AXIS_legacy: (Legacy) Oregon State University Tanguay Lab 120 Hour Post-fertilization zebrafish Assay for Body Axis Malformation (AID 2283635);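 for AC50: potency for an increased fraction of larvae scored with body axis malformation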
How it was run: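 Binary scoring of axis defects at 120 hpf under brightfield, fitted positive versus DMSO. Tropical 5D embryos, chorion removed by pronase at 4 hpf, were singly exposed in sealed, dark plates at 28C from 6 hpf; DMSO 0.64% final.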

[17] = Tanguay_ZF_120hpf_EYE_legacy: (Legacy) Oregon State University Tanguay Lab 120 Hour Post-fertilization zebrafish Assay for Eye Malformation (AID 2283636);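 note: binary presence or absence of eye malformation scored by brightfield in 120 hpf larvae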
How it was run: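 5D wild-type embryos, pronase-dechorionated at 4 hpf; static exposure 6–120 hpf, 28C, dark; DMSO 0.64% final; 5uM trimethyltin chloride positive control. Binary eye-defect scoring at 120 hpf; dead embryos not scored.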

[18] = Tanguay_ZF_120hpf_SNOU_legacy: (Legacy) Oregon State University Tanguay Lab 120 Hour Post-fertilization zebrafish Assay for Snout Malformation (AID 2283637)
How it was run: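 Binary brightfield scoring of snout malformation at 120 hpf. Dechorionated 5D wild-type embryos, one per well, static exposure from 6 hpf at 28C, sealed and dark; final DMSO 0.64% (vol/vol), DMSO as baseline; 5uM trimethyltin chloride positive control.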

[19] = Tanguay_ZF_120hpf_JAW_legacy: (Legacy) Oregon State University Tanguay Lab 120 Hour Post-fertilization zebrafish Assay for Jaw Malformation (AID 2283638);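 for AC50: active means more embryos with jaw malformation than DMSO controls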
How it was run: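 Binary jaw-malformation call at 120 hpf by brightfield microscopy. Embryos (Tropical 5D strain, chorion removed at 4 hpf) were dosed statically at 6 hpf, one per well, at 28C with 0.64% DMSO. Embryos that died were not scored.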

Measured: AC50

CC1(C)C(C=C(Cl)Cl)C1C(=O)OCc1cccc(Oc2ccccc2)c1 (configuration not stated)
active: [3] 14.6 µM
inactive: all other assays above

CC(C)(c1ccc(O)cc1)c1ccc(O)cc1
inactive: [1] | [2] | [3] | [4] | [5] | [6] | [7] | [8] | [9] | [10] | [11] | [12] | [13] | [14] | [17] | [19]
active: [11] 85.1 µM | [13] 75.9 µM | [14] 16.4 µM | [15] 41.7 µM and 25.2 µM and 38.1 µM | [16] 36.5 µM and 64.9 µM and 25.3 µM | [17] 40 µM and 40.1 µM | [18] 46.9 µM and 47.9 µM and 37.4 µM | [19] 41.7 µM and 36.1 µM

CCOC(=O)NCCOc1ccc(Oc2ccccc2)cc1
active: [1] 75.8 µM | [2] 82.8 µM | [6] 82.2 µM
not listed: [7]
inactive: all other assays above

CC(C)CCCCCCc1ccc(O)cc1
inactive: [1] | [2] | [3] | [4] | [5] | [6] | [8] | [9] | [10] | [11] | [12] | [13] | [14] | [15] | [16] | [17] | [18] | [19]
active: [7] 50 µM [middle of 4 runs] | [9] 66.6 µM and 71.5 µM | [10] 71.2 µM | [11] 25.6 µM and 34.7 µM | [12] 37.2 µM | [13] 46.2 µM and 41.7 µM

CCCCC(CC)CN1C(=O)C2C3C=CC(C3)C2C1=O (configuration not stated)
active: [1] 22.9 µM | [3] 88.5 µM | [11] 73.3 µM
not listed: [9] | [10]
inactive: all other assays above
